The values below come from PubChem BioAssay (Tox21).

Assay [1] addresses Thyrotropin-releasing hormone receptor (Homo sapiens) (UniProt P34981). Briefly: qHTS assay to identify small molecule agonists of the thyrotropin-releasing hormone receptor (TRHR) signaling pathway (AID 1346891; calls by dose curve; further: series mostly up to about 58 µM). The essentials: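 HEK293 cells expressing TRHR plated 18 h at 37 C/5% CO2, calcium dye-loaded 2 h at 37 C, then compound added (agonist mode); kinetic calcium fluorescence read 3 min at 1 s intervals; 15 concentrations in triplicate.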
A general note: qHTS replaces the single test concentration by a dilution series.

Assay [2] in a line: Caspase-3/7 induction in HepG2 cells by small molecules, qHTS assay (AID 1346978). Further: nearly all actives have a fitted effect of over 15% in size. In a few lines: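 Caspase-3/7 induction was measured by Caspase-Glo 3/7 luminescence (30 min, room temperature) after a 17 hr compound exposure of wild-type HepG2 cells seeded at 2,000 per well and pre-incubated 5 hr.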
A short description of assay [3]: Caspase-3/7 induction in CHO-K1 cells by small molecules, qHTS cell viability counter screen (AID 1346979). Further: nearly all actives have a fitted effect of over 35% in size. Further: potency means the concentration at half of the fitted maximal effect. The essentials:
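Wild-type CHO-K1 cells (1,500/well) treated with compound after 5 h plating; after 16 h at 37C, viability read as CellTiter-Fluor fluorescence following 1 h reagent incubation, in the same wells as the caspase read.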

The nature of assay [4]: Caspase-3/7 induction in CHO-K1 cells by small molecules, qHTS assay (AID 1346980). Further: nearly all actives have a fitted effect of over 15% in size. In a few lines: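 Luminescent Caspase-Glo 3/7 read (30min, room temperature) quantified apoptosis induction. Cells were wild-type CHO-K1, treated with compound for 17hr at 37 C and 5% CO2.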
Assay [5] in a line: Caspase-3/7 induction in HepG2 cells by small molecules, qHTS cell viability counter screen (AID 1346981). Further: nearly all actives have a fitted effect of over 30% in size. Further: potency means the concentration at half of the fitted maximal effect. The essentials:
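Multiplexed with the caspase-3/7 assay: HepG2 cells, 16 hr compound treatment, CellTiter-Fluor viability detection by fluorescence.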

Assay [6] deals with Nuclear receptor subfamily 1 group I member 2 (Homo sapiens) (UniProt O75469). Briefly: Human pregnane X receptor (PXR) small molecule agonists, qHTS assay (AID 1346982). Further: nearly all actives have a fitted effect of over 35% in size. Further: potency means the concentration at half of the fitted maximal effect. In a few lines:
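We seeded PXR-Luc HepG2 cells in assay medium containing 5% charcoal-stripped FBS, added compounds 5 hr later, incubated 24 hr, and read luminescence with ONE-Glo reagent.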

Assay [7] has as its target Nuclear receptor subfamily 1 group I member 2 (Rattus norvegicus) (UniProt Q9R1A7). As to the kind of experiment: Rat pregnane X receptor (rPXR) activation by small molecules, qHTS assay (AID 1346983). Further: nearly all actives have a fitted effect of over 20% in size. The following applies: rPXR luciferase reporter cells, One-Glo luminescence, 24 h; max activation: stronger effect = higher value. In a few lines:
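Luminescent readout (One-Glo luciferase, 30 min room temperature) followed 24 hr compound treatment at 37 C of rPXR cells plated 2,000 per well and preincubated 5hr; qHTS format with compounds delivered in DMSO.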

Assay [8] has as its target Nuclear receptor subfamily 1 group I member 2 (Homo sapiens) (UniProt O75469). As to the kind of experiment: CYP3A4 induction through human pregnane X receptor (PXR) by small molecules, qHTS assay (AID 1346984). Further: nearly all actives have a fitted effect of over 40% in size. The essentials:
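qHTS, concentration-response format: HepG2 DPX-2 line, PXR/CYP3A4-luc. Exposure 24 h, 37C. Substrate Luciferin-IPA 3uM final, 3 h. Detection One-Glo, 30 min RT.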

The target is the same in assay [9]. Briefly: Human pregnane X receptor (PXR) activation by small molecules, qHTS assay (AID 1346985). Further: nearly all actives have a fitted effect of over 40% in size. The essentials:
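DPX-2 cells (HepG2 co-transfected with a PXR response element and a CYP3A4-promoter luciferase construct) were seeded at 2,000 per well, rested 5 hr at 37C, then exposed to DMSO-dissolved compounds for 24 hr. Activation was read as luciferase luminescence.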

The target of assay [10] is Cytochrome P450 2D6 (Homo sapiens) (UniProt P10635). Briefly: Cytochrome P450 Family 2 Subfamily D Member 6 (CYP2D6) small molecule antagonists: luciferase reporter qHTS assay (AID 1671196). Further: nearly all actives have a fitted effect of over 50% in size. Further: potency means the concentration at half of the fitted maximal effect. The essentials:
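Luminescence (RLU), read 20 min after detection reagent, indicated CYP2D6 conversion of proluciferin to luciferin during a 1 h NADPH-dependent reaction at room temperature.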
On the technique in general: Reporter assays use an easily measured gene product as a stand-in for the process of interest.

Assay [11] addresses Cytochrome P450 2C19 (Homo sapiens) (UniProt P33261). Briefly: Cytochrome P450 Family 2 Subfamily C Member 19 (CYP2C19) small molecule antagonists: luciferase reporter qHTS assay (AID 1671197). Further: nearly all actives have a fitted effect of over 65% in size. Further: potency means the concentration at half of the fitted maximal effect. In a few lines:
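First, compounds are pinned into enzyme-substrate mix and held 10 min at room temperature. Second, NADPH regeneration solution is added and plates incubate 1 h at 37C. Third, detection reagent is added and luminescence read after 20 min.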

The target of assay [12] is Cytochrome P450 2C9 (Homo sapiens) (UniProt P11712). Briefly: Cytochrome P450 Family 2 Subfamily C Member 9 (CYP2C9) small molecule antagonists: luciferase reporter qHTS assay (AID 1671198). Further: nearly all actives have a fitted effect of over 50% in size. Further: potency means the concentration at half of the fitted maximal effect. The essentials: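 Enzyme-substrate mix preincubated with compound 10 min at room temperature; reaction started with NADPH regeneration solution, 1 h 37C. Luminescent luciferin product read after 20 min detection reagent.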
Sequence of Cytochrome P450 2C9 (Homo sapiens) (P11712 whole entry, looked up): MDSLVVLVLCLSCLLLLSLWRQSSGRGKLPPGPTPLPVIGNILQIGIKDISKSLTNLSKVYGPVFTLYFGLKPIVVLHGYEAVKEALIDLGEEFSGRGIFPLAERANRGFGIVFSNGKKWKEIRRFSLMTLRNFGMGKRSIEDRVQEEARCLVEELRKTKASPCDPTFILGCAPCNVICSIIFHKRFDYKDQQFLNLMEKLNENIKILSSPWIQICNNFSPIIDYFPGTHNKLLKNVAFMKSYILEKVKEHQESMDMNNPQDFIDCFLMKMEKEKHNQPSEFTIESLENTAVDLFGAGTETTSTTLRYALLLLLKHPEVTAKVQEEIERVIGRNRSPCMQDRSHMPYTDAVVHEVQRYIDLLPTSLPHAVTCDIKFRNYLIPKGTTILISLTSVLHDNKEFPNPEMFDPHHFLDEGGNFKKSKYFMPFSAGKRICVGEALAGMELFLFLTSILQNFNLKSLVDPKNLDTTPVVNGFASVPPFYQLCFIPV

In assay [13] the target is Voltage-gated inwardly rectifying potassium channel KCNH2 (Homo sapiens) (UniProt Q12809). As to the kind of experiment: Human Ether-a-go-go-Related Gene (hERG) channel small molecule antagonists: fluorescence cell-based qHTS assay (AID 1671200).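 Further: hERG-expressing U2OS cells given a thallium stimulus after FluxOR II dye loading; series mostly up to about 77 µM; nearly all actives have a fitted effect of over 50% in size.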 The essentials:
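hERG-U2OS cells plated overnight at 37 C, loaded with FluxOR II dye 1 h at RT in dark; after 10 min, thallium stimulus added. Fluorescence (480/540 nm) read kinetically for 2 min at 1 s intervals.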
In general terms: hERG is a cardiac potassium channel; its block is linked to QT prolongation.

Assay [14] concerns the target Cytochrome P450 3A4 (Homo sapiens) (UniProt P08684). As to the kind of experiment: Cytochrome P450 Family 3 Subfamily A Member 4 (CYP3A4) small molecule antagonists: luciferase reporter qHTS assay (AID 1671201). Further: nearly all actives have a fitted effect of over 50% in size. Further: potency means the concentration at half of the fitted maximal effect. In a few lines:
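P450-Glo CYP3A4 luminescent assay: compounds preincubated 10 min at room temperature with enzyme and proluciferin substrate, NADPH regeneration added, 1 h room-temperature reaction, stopped with luciferin detection reagent; luminescence read after 20 min. Ketoconazole positive control.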

Assay [15] concerns the target Cytochrome P450 1A2 (Homo sapiens) (UniProt P05177). As to the kind of experiment: Cytochrome P450 Family 1 Subfamily A Member 2 (CYP1A2) small molecule antagonists: luciferase reporter qHTS assay (AID 1671199). Further: nearly all actives have a fitted effect of over 50% in size. Further: potency means the concentration at half of the fitted maximal effect. The essentials:
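CYP1A2 turnover of a luminogenic substrate was quantified after 1 h with NADPH regeneration at room temperature. Furafylline served as positive control.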

Assay [16] in a line: Human pregnane X receptor (PXR) small molecule agonists, qHTS cell viability counter screen (AID 1346977). Further: nearly all actives have a fitted effect of over 50% in size. Further: potency means the concentration at half of the fitted maximal effect. In a few lines: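 PXR-Luc HepG2 cells (2,000/well, 5% charcoal-stripped FBS) preincubated 5 hr, then exposed to compounds 24 hr at 37 C. Viability read in the same wells by CellTiter-Fluor fluorescence, reagent added at 23 hr, 1 hr incubation.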

Where “and” joins values, the source holds several entries; their conditions need not be identical. Equal entries are not always repeated. Results filed as inconclusive are left out. Some structures have more than one record in an assay (separate samples or runs), and their calls can disagree. Calls of active or inactive are those of the source. Unless noted, the call rests on the fitted dose curve; in most records, active means well fitted curve in the direction sought with a large enough effect in the repeat runs; inconclusive means weak or mixed curves; inactive means no such curve, though single readings can be large; an effect the other way counts as inactive or inconclusive.
On the % scale 0 is the no-effect control and ±100 the full control effect.

Sequence of Thyrotropin-releasing hormone receptor (Homo sapiens) (P34981 whole entry, looked up): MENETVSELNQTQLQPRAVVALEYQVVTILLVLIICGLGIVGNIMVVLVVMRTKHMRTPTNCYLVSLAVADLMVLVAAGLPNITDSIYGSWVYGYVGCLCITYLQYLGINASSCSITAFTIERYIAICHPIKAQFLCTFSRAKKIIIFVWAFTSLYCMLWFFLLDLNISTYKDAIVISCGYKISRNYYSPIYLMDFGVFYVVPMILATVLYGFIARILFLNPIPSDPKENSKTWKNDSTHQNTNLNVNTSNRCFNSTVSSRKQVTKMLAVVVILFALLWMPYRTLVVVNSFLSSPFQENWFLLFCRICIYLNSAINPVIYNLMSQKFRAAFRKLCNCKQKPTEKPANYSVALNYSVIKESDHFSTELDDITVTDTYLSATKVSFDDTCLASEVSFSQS
Sequence of Voltage-gated inwardly rectifying potassium channel KCNH2 (Homo sapiens) (Q12809 whole entry, looked up): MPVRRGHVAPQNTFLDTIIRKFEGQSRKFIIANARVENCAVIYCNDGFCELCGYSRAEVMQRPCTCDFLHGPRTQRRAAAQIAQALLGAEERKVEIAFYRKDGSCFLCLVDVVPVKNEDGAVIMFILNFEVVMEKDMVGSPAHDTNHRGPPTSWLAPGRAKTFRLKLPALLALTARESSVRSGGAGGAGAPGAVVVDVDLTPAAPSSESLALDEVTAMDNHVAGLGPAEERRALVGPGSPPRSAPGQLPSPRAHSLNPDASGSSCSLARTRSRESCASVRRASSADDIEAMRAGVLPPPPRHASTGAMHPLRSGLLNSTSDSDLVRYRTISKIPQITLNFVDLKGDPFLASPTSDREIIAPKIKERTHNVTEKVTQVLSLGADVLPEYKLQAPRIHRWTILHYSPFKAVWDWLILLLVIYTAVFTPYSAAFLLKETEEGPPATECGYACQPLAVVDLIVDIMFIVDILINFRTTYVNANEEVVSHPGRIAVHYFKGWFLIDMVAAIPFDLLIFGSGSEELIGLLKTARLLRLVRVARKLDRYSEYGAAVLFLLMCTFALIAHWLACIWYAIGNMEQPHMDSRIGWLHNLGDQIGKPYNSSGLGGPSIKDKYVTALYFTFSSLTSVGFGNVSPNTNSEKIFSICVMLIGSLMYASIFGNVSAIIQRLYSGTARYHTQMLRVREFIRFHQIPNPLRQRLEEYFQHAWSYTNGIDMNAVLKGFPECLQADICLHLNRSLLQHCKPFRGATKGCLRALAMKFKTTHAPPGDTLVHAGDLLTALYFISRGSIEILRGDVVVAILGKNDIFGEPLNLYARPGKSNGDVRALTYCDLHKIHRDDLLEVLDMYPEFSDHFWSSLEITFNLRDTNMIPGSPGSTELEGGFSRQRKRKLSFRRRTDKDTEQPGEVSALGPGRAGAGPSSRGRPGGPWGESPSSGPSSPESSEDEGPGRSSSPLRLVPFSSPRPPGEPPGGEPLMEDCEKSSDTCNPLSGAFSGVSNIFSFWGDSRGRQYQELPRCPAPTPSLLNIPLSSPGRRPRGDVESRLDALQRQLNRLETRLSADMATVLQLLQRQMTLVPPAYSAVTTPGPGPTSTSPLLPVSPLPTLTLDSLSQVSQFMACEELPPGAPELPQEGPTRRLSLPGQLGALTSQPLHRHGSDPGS
Sequence of Cytochrome P450 2D6 (Homo sapiens) (P10635 whole entry, looked up): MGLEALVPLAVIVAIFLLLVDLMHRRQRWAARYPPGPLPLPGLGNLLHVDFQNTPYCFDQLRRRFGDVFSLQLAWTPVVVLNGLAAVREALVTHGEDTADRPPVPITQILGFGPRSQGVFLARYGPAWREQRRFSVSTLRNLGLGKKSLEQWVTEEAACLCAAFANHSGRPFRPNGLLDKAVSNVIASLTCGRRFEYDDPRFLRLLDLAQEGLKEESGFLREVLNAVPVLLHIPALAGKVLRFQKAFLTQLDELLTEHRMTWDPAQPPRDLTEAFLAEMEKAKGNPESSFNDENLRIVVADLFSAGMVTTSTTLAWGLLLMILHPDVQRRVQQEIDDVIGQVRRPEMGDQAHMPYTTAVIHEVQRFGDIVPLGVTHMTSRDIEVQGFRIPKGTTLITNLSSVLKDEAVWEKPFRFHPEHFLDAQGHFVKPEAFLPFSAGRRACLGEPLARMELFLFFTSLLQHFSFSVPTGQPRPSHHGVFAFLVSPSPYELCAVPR
Sequence of Cytochrome P450 1A2 (Homo sapiens) (P05177 whole entry, looked up): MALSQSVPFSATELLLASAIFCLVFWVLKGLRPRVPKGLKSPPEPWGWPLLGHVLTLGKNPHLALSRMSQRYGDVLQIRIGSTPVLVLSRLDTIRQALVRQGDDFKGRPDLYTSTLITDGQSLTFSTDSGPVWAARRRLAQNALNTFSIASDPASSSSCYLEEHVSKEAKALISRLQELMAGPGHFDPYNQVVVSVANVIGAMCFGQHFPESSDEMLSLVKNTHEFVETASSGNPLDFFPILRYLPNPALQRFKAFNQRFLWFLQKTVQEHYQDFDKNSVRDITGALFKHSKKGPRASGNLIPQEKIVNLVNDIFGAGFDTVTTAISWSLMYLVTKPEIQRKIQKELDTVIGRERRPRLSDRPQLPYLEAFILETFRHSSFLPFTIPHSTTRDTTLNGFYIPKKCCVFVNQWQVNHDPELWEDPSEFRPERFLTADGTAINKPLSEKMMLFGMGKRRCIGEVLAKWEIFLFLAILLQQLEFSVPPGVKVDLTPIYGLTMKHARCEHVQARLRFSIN
Sequence of Nuclear receptor subfamily 1 group I member 2 (Homo sapiens) (O75469 whole entry, looked up): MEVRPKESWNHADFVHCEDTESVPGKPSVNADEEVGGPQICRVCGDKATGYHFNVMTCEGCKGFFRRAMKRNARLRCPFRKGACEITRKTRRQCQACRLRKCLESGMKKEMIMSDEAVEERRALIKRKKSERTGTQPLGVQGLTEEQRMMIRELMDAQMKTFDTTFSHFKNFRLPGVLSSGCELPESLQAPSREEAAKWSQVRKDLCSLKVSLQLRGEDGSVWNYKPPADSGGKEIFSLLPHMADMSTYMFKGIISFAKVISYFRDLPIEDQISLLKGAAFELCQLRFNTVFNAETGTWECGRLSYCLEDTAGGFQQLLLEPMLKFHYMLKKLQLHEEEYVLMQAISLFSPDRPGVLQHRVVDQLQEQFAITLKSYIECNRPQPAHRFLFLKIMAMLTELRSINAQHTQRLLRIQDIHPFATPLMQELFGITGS
Sequence of Cytochrome P450 2C19 (Homo sapiens) (P33261 whole entry, looked up): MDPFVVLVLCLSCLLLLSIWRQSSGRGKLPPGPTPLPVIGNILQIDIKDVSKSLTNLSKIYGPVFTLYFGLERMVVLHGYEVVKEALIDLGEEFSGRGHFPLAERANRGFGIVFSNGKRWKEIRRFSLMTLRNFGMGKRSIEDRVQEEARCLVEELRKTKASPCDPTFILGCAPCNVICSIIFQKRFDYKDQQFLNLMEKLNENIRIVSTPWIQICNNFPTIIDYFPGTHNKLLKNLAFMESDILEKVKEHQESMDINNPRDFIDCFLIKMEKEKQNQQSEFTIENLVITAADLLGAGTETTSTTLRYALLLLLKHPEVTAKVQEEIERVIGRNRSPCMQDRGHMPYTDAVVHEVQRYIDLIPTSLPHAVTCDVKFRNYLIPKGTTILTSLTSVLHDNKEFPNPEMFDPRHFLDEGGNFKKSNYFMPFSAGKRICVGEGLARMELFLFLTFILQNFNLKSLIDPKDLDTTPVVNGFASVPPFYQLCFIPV
Sequence of Cytochrome P450 3A4 (Homo sapiens) (P08684 whole entry, looked up): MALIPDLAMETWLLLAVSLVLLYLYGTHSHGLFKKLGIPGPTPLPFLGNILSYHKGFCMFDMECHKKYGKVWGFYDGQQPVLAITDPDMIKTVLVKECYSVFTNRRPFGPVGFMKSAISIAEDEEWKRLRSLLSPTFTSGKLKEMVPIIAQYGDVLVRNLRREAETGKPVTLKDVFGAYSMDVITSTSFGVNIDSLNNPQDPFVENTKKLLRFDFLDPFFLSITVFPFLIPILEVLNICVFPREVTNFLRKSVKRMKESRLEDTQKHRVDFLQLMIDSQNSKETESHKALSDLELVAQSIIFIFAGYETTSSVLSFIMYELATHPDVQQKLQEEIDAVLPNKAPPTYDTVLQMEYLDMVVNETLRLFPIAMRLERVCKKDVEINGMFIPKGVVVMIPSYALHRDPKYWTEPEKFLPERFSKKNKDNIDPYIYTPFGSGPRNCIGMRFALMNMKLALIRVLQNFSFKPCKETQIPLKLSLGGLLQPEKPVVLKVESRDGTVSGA
Sequence of Nuclear receptor subfamily 1 group I member 2 (Rattus norvegicus) (Q9R1A7 whole entry, looked up): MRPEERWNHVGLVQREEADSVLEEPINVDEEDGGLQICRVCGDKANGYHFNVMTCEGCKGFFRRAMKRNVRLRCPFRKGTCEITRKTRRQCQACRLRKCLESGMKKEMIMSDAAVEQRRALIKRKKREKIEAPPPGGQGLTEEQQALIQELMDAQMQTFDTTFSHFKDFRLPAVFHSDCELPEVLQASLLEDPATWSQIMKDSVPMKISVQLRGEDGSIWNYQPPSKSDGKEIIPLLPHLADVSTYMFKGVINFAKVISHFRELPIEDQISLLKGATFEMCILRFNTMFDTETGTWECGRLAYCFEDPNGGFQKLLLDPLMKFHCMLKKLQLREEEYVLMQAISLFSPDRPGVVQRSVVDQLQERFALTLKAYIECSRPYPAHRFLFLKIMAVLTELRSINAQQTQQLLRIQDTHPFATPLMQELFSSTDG

Take `c1ccc2ccccc2c1`: the Potency result in assay [1], in [2], in [3], in [4], in assay [5] and in assay [6] was “inactive” throughout. Besides, the Potency result in [10], in assay [11], in [12], in [13] and in assay [14] was “inactive” each time. In assay [7], the max activation is -0.655% (inactive). Moreover, the molecule was called inactive in assay [8] and in assay [9].
For the molecule `C=CC(=O)OCCCCCCCC(C)C`, the Potency entry in [1], in [2], in assay [3], in [4], in assay [5] and in assay [6] was “inactive” throughout. The Potency result in assay [10], in assay [11], in assay [12], in assay [15], in assay [13] and in assay [14] was “inactive” each time.
With `C=C(C#N)C(=O)OCC`, the Potency result in [1], in assay [16], in assay [2], in [4], in assay [5] and in assay [6] was “inactive” in each case. For the same molecule, the Potency result in assay [13] and in assay [14] was “inactive” each time. The Potency entry in assay [3] was “inactive and 61.1 µM (active)”; in assay [10] it was 44.7 µM (active); in assay [11], “inactive and 56.4 µM (active)”; in [12], “inactive and 63.3 µM (active)”.
As to `Cc1cc(O)c2c(c1)C(=O)c1cc(O)cc(O)c1C2=O`, the Potency entry in assay [1], in assay [2], in [4], in assay [10] and in assay [13] was “inactive” throughout. Further, the Potency in assay [16] is 29.9 µM (active); in assay [3] it was 48.6 µM (active); in assay [5], 26.7 µM (active) and 21.7 µM (active); in assay [6], 29.9 µM (active) and 21.7 µM (active); in assay [11] it was “inactive and 35.6 µM (active)”; in [12], 12.3 µM (active) and 11.2 µM (active). Besides, the Potency in [14] is 27.6 µM (active) and 22.4 µM (active).
`CCc1ccccc1O`: the Potency entry in [1], in assay [16], in assay [2], in assay [3], in assay [4] and in assay [5] was “inactive” each time. Moreover, in assay [13], the Potency result was “inactive”. Further, the Potency is 35.4 µM (active) and inactive in [10]; 17.7 µM (active) and inactive in assay [11]; 35.4 µM (active) in assay [12]; 31.6 µM (active) and inactive in assay [14].
As to `CC(C)(N=C=O)c1cccc(C(C)(C)N=C=O)c1`, the Potency entry in assay [1], in [2], in assay [3], in assay [4], in assay [5] and in assay [12] was “inactive” throughout. Besides, in [13], the Potency entry is “inactive”. In addition, the Potency is 10.8 µM (active) and 61.1 µM (active) in [6]; 35.3 µM (active) in assay [10]; 79.1 µM (active) and inactive in assay [11]; 2.81 µM (active) and 7.96 µM (active) in [14].
Consider `CNC[C@H](O)[C@@H](O)[C@H](O)[C@H](O)CO`, for which the Potency result in assay [1], in [2], in assay [3], in assay [4], in assay [5] and in assay [6] was “inactive” throughout. The Potency entry in assay [10], in [11], in assay [15], in [13] and in [14] was “inactive” in each case. In addition, the max activation in assay [7] is -2.23% (inactive). Further, the call in [8] and in assay [9] was inactive.
As to `CCCCC(CC)C(=O)OCCOCCOCCOC(=O)C(CC)CCCC` (centres undefined), the Potency entry in [1], in [2], in [3], in [4], in assay [5] and in assay [6] was “inactive” each time. For the same molecule, the Potency result in [10] and in assay [13] was “inactive” each time. Also, the Potency in [11] was 40.4 µM (active) and 17.8 µM (active); in assay [12], 25.5 µM (active) and 7.96 µM (active); in assay [14] it was 7.18 µM (active) and 8.94 µM (active).
As to `O=[N+]([O-])C(CO)(CO)CO`, the Potency entry in assay [1], in assay [2], in [4], in assay [10], in assay [15] and in assay [13] was “inactive” throughout. For the same molecule, in assay [14], the Potency result was “inactive”. Further, the Potency was 1.7 µM (active) and inactive in assay [3]; 4.26 µM (active) and inactive in assay [5]; 1.35 µM (active) and inactive in assay [6]; 69.9 µM (active) and inactive in assay [11]; 79.6 µM (active) in assay [12].
For `Oc1ccc2ccccc2c1N=Nc1ccccc1`, the Potency entry in assay [1], in assay [2], in assay [4] and in assay [13] was “inactive” in each case. Besides, the Potency is 48.5 µM (active) and 27.3 µM (active) in assay [3]; 48.5 µM (active) and 27.3 µM (active) in [5]; 43.2 µM (active) and 21.7 µM (active) in assay [6]; 35.6 µM (active) and inactive in assay [10]; 31.7 µM (active) in assay [11]; 11.2 µM (active) and 14.2 µM (active) in assay [12]. Further, the Potency was 356 nM (active) and 2.52 µM (active) in assay [15]; 6.33 µM (active) and 20 µM (active) in assay [14].
Turning to `O=C(c1cc(O)c(O)c(O)c1)c1ccc(O)c(O)c1O`, the Potency entry in assay [1], in [2], in assay [4], in [6], in assay [13] and in assay [14] was “inactive” each time. The Potency in assay [3] was 48.4 µM (active) and 54.5 µM (active) and 29.8 µM (active); in [5], 54.3 µM (active) and 30.6 µM (active); in assay [10], 31.6 µM (active) and inactive; in [11], 15.9 µM (active) and 31.7 µM (active); in [12], 3.16 µM (active) and 50.2 µM (active) and inactive.
Turning to `O=Nc1ccc(O)cc1`, the Potency result in assay [1], in assay [16], in assay [2], in [4], in assay [5] and in assay [6] was “inactive” throughout. The Potency entry in assay [13] and in assay [14] was “inactive” in each case. Also, the Potency in assay [3] is 47.4 µM (active) and inactive; in [10], 39 µM (active); in [11], 17.4 µM (active); in [15], 31 µM (active) and 39.9 µM (active).
